PrPC TRFRET = inhibitors of human cell surface prion protein PrPC, primary screen, cell-based, TR-FRET; inhibition, % at 13.8 µM; TR-FRET read-out; 370,000 compounds, 0.43% hits; Major prion protein (Homo sapiens), P04156; in the data active = inhibition above about 24%
GDH-TPI counter-1 = GDH-TPI coupling enzyme inhibitors, primary screen, artefact control for M. tuberculosis FBA inhibitor project, biochemical, absorbance, full deck | GDH-TPI coupled enzyme counterscreen, NADH absorbance | inhibition, % at 4.8 µM | 360,000 compounds, 1.2% hits | AID 588335, 2011; in the data active = inhibition above about 30%
FBA Mtb inh = Mtb FBA enzyme inhibitors, primary screen, biochemical, fluorescence, strain H37Rv | purified M. tuberculosis FBA, fluorescence read-out | inhibition, % at 1 µM | 360,000 compounds, 2.3% hits | AID 588726, 2011
Target sequence (P9WQA3 whole entry, looked up): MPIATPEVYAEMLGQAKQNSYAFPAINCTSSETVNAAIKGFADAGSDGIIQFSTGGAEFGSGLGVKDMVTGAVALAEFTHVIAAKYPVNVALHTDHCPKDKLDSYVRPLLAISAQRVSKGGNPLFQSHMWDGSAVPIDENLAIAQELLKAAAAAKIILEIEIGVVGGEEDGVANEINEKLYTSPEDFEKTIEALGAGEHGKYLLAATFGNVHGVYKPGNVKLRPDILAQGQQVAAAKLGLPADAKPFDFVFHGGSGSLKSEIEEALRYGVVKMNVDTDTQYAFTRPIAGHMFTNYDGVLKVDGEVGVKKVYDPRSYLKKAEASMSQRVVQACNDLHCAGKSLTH
SARS 3CLpro inh = SARS-CoV 3CLpro protease inhibitors, primary screen, biochemical, quenched FRET; AID 1706, 2009; recombinant SARS-CoV 3CLpro, quenched FRET peptide cleavage; 290,000 compounds, 0.14% hits; Replicase polyprotein 1ab (Severe acute respiratory syndrome coronavirus), P0C6X7; inhibition, % at 6 µM; in the data active = inhibition above about 12%
Vc quorum ag = inducers of Vibrio cholerae quorum light production without autoinducers, primary screen, BH1578 luxS cqsA deficient, single point | 350,000 compounds, 0.16% hits | V. cholerae BH1578 lux reporter, luminescence, 6 h | activation, % at 18.7 µM; in the data active = activation mostly above about 9.7%, no sharp cut-off
Mtb FBA confirm = M. tuberculosis aldolase blockers, biochemical, fluorescence, strain H37Rv, confirmation. inhibition, % at 1 µM. 5,600 compounds, 78% hits. shares compounds with FBA Mtb inh. AID 651616, 2012. purified M. tuberculosis FBA, fluorescence read-out
GDH-TPI counter-2 = GDH-TPI coupling enzyme inhibitors, artefact control for M. tuberculosis FBA inhibitor project, biochemical, fluorescence, high throughput | shares compounds with FBA Mtb inh | GDH-TPI coupled enzyme counterscreen | inhibition, % at 1 µM | 5,600 compounds, 81% hits | AID 652141, 2013; in the data active = inhibition above about 10%
A number is an active result; n = inactive; x = not tested or not shown; + = active, no number. This is a sample that favours compounds with a hit; in the whole collection about 3.9% have one here. Rule as the data show it, unless noted: active = inhibition above about 27%; inactive = the rest.

SMILES	PrPC TRFRET	GDH-TPI counter-1	FBA Mtb inh	SARS 3CLpro inh	Vc quorum ag	Mtb FBA confirm	GDH-TPI counter-2
CCOC(=O)[C@]12CCCCC/C=C\1N(Cc1ccc(OC)cc1)C(=O)[C@H]2CC(=O)NCC1CCCCC1	n	x	x	x	x	x	x
COCCNC(=O)/C(C#N)=C/c1c(N2CCN(c3cccc(Cl)c3)CC2)nc2c(C)cccn2c1=O	n	n	69	n	n	165	124
CCOC(=O)C1CCN(S(=O)(=O)c2ccc(Cl)s2)CC1	n	n	n	n	n	x	x
COc1cccc2sc3cc(C#Cc4ccccn4)ccc3c(=O)c12	n	n	n	x	n	x	x
CC(C)(C)c1cc(=O)n2c(C#N)c(C#N)nc2[nH]1	n	n	80	n	n	47	40
Cc1ccc(C2C=C(c3ccccc3OC(F)F)Nc3ncnn32)cc1 (centres undefined)	n	n	32	n	n	70	68
COc1ccc(COCC(O)CN2CCC(CN3C(=O)c4cccc5cccc(c45)C3=O)CC2)cc1OC (centres undefined)	n	n	30	n	n	n	n
CCOc1ccc(C(C(=O)NC(C)(C)C)N(CCOC)C(=O)CCC(=O)Nc2ccccn2)cc1 (centres undefined)	n	n	40.2	n	n	60.1	53.2
O=C(O)c1ccc(-c2nc(-c3ccc(Cl)cc3)cs2)cc1	n	n	n	n	n	x	x
O=C(N/N=C/c1ccc(OC(=O)c2ccc([N+](=O)[O-])cc2)cc1)c1cccnc1	n	n	n	n	n	x	x
CCCn1nnnc1NCc1ccccc1OCC	n	n	n	n	n	x	x
Fc1ccccc1/C=N/n1cc(-c2ccccc2)[nH]c1=S	n	n	51	n	n	137	127
CC(C)(C)OC(=O)NCCCCCNC(=O)c1ncn2c1c(=O)[nH]c1ccccc12	n	n	87	x	n	42	34
Nc1c(C(=O)Nc2nc3ccccc3s2)sc2nc(-c3cccs3)ccc12	x	35	52	n	n	123	114
CCOC(=O)c1cn2nc(Oc3ccc(C#N)cc3)ccc2n1	n	n	96	n	n	n	n
NS(=O)(=O)c1cccc(NC(=O)CSc2nc3nc(-c4cccs4)cc(C(F)(F)F)c3c(=O)[nH]2)c1	n	n	32.8	n	n	172.7	119.0
Cc1nc2c(-c3ccc(F)cc3)c(C)[nH]n2c(=O)c1Cl	n	n	42.1	n	n	n	20.6
CCOC(=O)N1CCN(C(=O)Nc2ccc(NC(=O)N3CCN(C(=O)OCC)CC3)cc2)CC1	n	n	n	n	n	x	x
N#C/C(=C1\CCCN1)c1ccc2ccccc2n1	n	n	n	n	n	x	x
CCN(CC1COc2ccccc2O1)C(=S)NCCCN(C)C (centres undefined)	n	n	n	n	n	x	x
Cc1ccccc1CNC(=O)c1ccccc1NS(C)(=O)=O	n	n	59.3	n	n	60.0	51.3
COc1cc2oc(=O)cc(CN3CCCCC3)c2cc1Cl	n	x	n	x	x	x	x
O=C(c1ccco1)N1CCN(c2nc(C3CC3)nc3c2nnn3Cc2ccccc2Cl)CC1	n	n	n	n	n	x	x
CC(C)C1=CC2C3C(=O)N(c4ccccc4)C(=O)C3C1C(=O)C2(C)O (centres undefined)	n	x	x	x	x	x	x
Cc1ncc(CO)c(/C=N/NC(=O)c2ccoc2C)c1O	n	n	33.2	x	n	n	n
CCOCCCNCC(O)c1ccccc1 (centres undefined)	n	n	n	n	n	x	x
CCN(C(=O)COC(=O)CCCN1C(=O)c2cccc3cccc(c23)C1=O)C1CCS(=O)(=O)C1 (centres undefined)	n	n	33	x	n	+	+
Cc1c(OCC(=O)N[C@H](C(=O)O)c2ccccc2)ccc2c3c(c(=O)oc12)CCCC3	n	n	30.7	n	n	n	n
CN(C)C(CNC(=O)c1cccc(S(=O)(=O)N2CCN(c3ccc(F)cc3)CC2)c1)c1ccccc1 (centres undefined)	n	n	n	x	n	x	x
Nc1ccc[n+](Cc2ccccn2)c1	n	n	60.7	n	n	n	n

Assay outcomes as filed in PubChem.
